Assay outcomes deposited in PubChem BioAssay by National Center for Advancing Translational Sciences (NCATS).
HT1080 IDH1KD tx: toxicity to HT-1080 IDH1 knockdown cells (counter line); HT-1080 IDH1 knockdown viability, ATP luminescence, 48 h; actives 2% (n = 360,000); Potency, µM (highest dose often 46.1 µM), inactives show at the top dose activity, negative = toxicity, hits mostly cytotoxic;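 also: 0% = DMSO wells and -100% = cell-free medium wells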
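HT-1080-IDH1KD cells (IDH1 knocked down), 750/well in RPMI with 5% FBS, treated with compound 48 h at 37 degrees C. Viability by CellTiter-Glo luminescence, normalised to DMSO and no-cell wells; concentration-response curves classed.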
DT40 TDP1 CPT: DT40-hTDP1 cell growth loss with CPT. AID 686979. actives 12% (n = 420,000). Potency, µM (titrated, usually from 46.2 µM), inactives show top-dose activity change, negative = growth inhibition, hits mostly inhibitors. chicken DT40 Tdp1-/-;hTDP1 cells + 20 nM CPT, ATP luminescence, 48 h; also: % is scaled to controls: 0 for no effect and ±100 for the full control effect; nearly all actives have a fitted effect of over 55% in size
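Chicken DT40 Tdp1-/- cells complemented with human TDP1, 400 cells/well, exposed to compounds plus 20 nM camptothecin for at least 48 h at 37 C; viability read as ATP content by CellTiter-Glo luminescence.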
DT40 TDP1 no CPT: qHTS for Inhibitors of human tyrosyl-DNA phosphodiesterase 1 (TDP1): qHTS in cells in absence of CPT | DT40 Tdp1-/- hTDP1 cells, no CPT, ATP luminescence, 48 h | Potency, µM (doses to about 46.2 µM), for inactives: top-dose activity change, negative = growth inhibition, hits mostly inhibitors | actives 15% (n = 420,000) | AID 686978, 2013; also: % is scaled to controls: 0 for no effect and ±100 for the full control effect; nearly all actives have a fitted effect of over 55% in size
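Chicken DT40 Tdp1-/- cells stably complemented with human TDP1 were seeded at 400 cells/well with DMSO in place of 20 nM camptothecin. After compound pinning, cells grew at least 48 hr at 37 °C; viability read by CellTiter-Glo luminescence.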
TGFb inhibitor: inhibitors of TGF-b signaling | HepG2 CAGA-GFP TGF-b/SMAD3 reporter, GFP fluorescence, 18 h; TGF-beta stimulated, 500 pg/mL final | Potency, µM (series often up to 46.1 µM), for inactives: at the top dose activity, negative = inhibition, hits mostly inhibitors | actives 1.2% (n = 410,000) | AID 588855; also: % is scaled to controls: 0 for no effect and ±100 for the full control effect; nearly all actives have a fitted effect of over 65% in size
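GFP signal (ex488/em500-530) from TGF-beta-stimulated HEPG2 CAGA-GFP cells, 500 pg/mL final, 18 h at 37 degrees C in DMEM plus 1% FBS, normalized to unstimulated and DMSO-stimulated controls.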
HepG2 tox: counter-screen for TGF-b inhibitors: cytotoxicity in HepG2 cells; Potency, µM (titrated, usually from 46.1 µM), for inactives: top-dose activity change, negative = cytotoxicity, hits mostly cytotoxic; actives 0.76% (n = 410,000); HepG2 CAGA-GFP viability, ATP luminescence, 18 h; AID 588856
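HepG2 CAGA-GFP cells (1000/well, DMEM with 1% FBS) received compound, then TGF-beta at 500 pg/mL final, and were incubated 18 hours at 37 degrees C. Viability was read by CellTiter-Glo luminescence. Media-only wells were set as complete cell-killing and DMSO as no toxicity.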
HT1080NT lethal: kills 2HG-producing HT-1080-NT fibrosarcoma cells; AID 686970; Potency, µM (series often up to 46.1 µM), inactives show at the top dose activity, negative = less viability, hits mostly cytotoxic; actives 1.6% (n = 360,000); HT-1080-NT fibrosarcoma viability, CellTiter-Glo ATP luminescence, 48 h;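 also: NT is the 2HG producing partner of a matched IDH1 knockdown line; 0% = DMSO-treated cells and -100% = media-only wells without cells; nearly all actives have a fitted effect of over 55% in size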
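Luminescent CellTiter-Glo readout after 48 hours of compound exposure at 37 degrees C defined viability of HT-1080-NT cells. Activity was normalized to DMSO wells and cell-free media wells; concentration-response curves were fitted and assigned curve classes.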
* hit, by the source's call. Rows were chosen to be rich in hits. Some 17% of all compounds tested hit in one or more screens of this group. Calls follow the shape of the dose curve; as a rule, active = well fitted curve in the direction sought with a large enough effect; inconclusive = small, poorly fitted or top-dose-only effect, or another doubt; inactive = no such curve, though single readings can be large; an effect the other way counts as inactive or inconclusive. Potency is read from the fitted curve at half-maximal effect.

Results for Cn1c(SCC(=O)N2CCc3ccccc32)nc2cccnc21 ?
HT1080 IDH1KD tx: -14%; DT40 TDP1 CPT: 16µM*; DT40 TDP1 no CPT: 21µM*; TGFb inhibitor: -10%; HepG2 tox: 16%; HT1080NT lethal: -12%

Results for Cc1ccc(-n2nc3c(c2NC(=O)c2ccc4c(c2)OCO4)CS(=O)(=O)C3)cc1C ?
HT1080 IDH1KD tx: 5%; DT40 TDP1 CPT: -1%; DT40 TDP1 no CPT: -26%; TGFb inhibitor: -6%; HepG2 tox: -6%; HT1080NT lethal: -1%

How did C=CCn1c(SCC(=O)c2ccc(O)c(O)c2)nnc1-c1ccc(OC)cc1 do in these assays?
HT1080 IDH1KD tx: -2%; DT40 TDP1 CPT: 21µM*; DT40 TDP1 no CPT: 16µM*; TGFb inhibitor: 5%; HepG2 tox: -18%; HT1080NT lethal: 1%

How did COc1ccc(CC(N)c2csc(Nc3ccc(C(C)=O)cc3)n2)cc1 (configuration not stated) do in these assays?
HT1080 IDH1KD tx: inconclusive; DT40 TDP1 CPT: 26µM*; DT40 TDP1 no CPT: 21µM*; TGFb inhibitor: -20%; HepG2 tox: -16%; HT1080NT lethal: inconclusive

How did C=CCc1c(C)nc(SC)nc1Nc1ccc(C)cc1 do in these assays?
HT1080 IDH1KD tx: 2%; DT40 TDP1 CPT: 9.2µM*; DT40 TDP1 no CPT: 21µM*; TGFb inhibitor: inconclusive; HepG2 tox: -52%; HT1080NT lethal: -19%

How did CCCSc1nnc(NC(=O)CSc2nc3[nH]c(=O)cc(O)c3s2)s1 do in these assays?
HT1080 IDH1KD tx: 13%; DT40 TDP1 CPT: 2%; DT40 TDP1 no CPT: 23%; TGFb inhibitor: 7%; HepG2 tox: 14%; HT1080NT lethal: 4%

What do the screens show for `O=C1C(O)=C(O)C(=O)C(O)=C1O`?
DT40 TDP1 CPT: -6%; DT40 TDP1 no CPT: -17%

How did COc1ccc(CCNC(=O)c2cc3c(=O)n4ccccc4nc3n(CC3CCCO3)c2=N)cc1OC (configuration not stated) do in these assays?
HT1080 IDH1KD tx: 6%; DT40 TDP1 CPT: 21µM*; DT40 TDP1 no CPT: inconclusive; TGFb inhibitor: -11%; HepG2 tox: -8%; HT1080NT lethal: 4%

Results for CCN1C(=O)[C@@H]2[C@@H](c3ccc(-c4ccc(C(C)=O)cc4)c(OC)c3)N3CCCC[C@@]3(C(=O)OC)[C@@H]2C1=O ?
HT1080 IDH1KD tx: 6%; DT40 TDP1 CPT: inconclusive; DT40 TDP1 no CPT: 15µM*; TGFb inhibitor: 2%; HepG2 tox: 2%; HT1080NT lethal: 7%

What do the screens show for `CCOc1ccc(N(CC(=O)Nc2ccccc2CC)S(=O)(=O)c2c(C)noc2C)cc1`?
DT40 TDP1 CPT: 4.6µM*; DT40 TDP1 no CPT: 3.7µM*; TGFb inhibitor: -15%; HepG2 tox: -21%

What do the screens show for `CCC(Oc1ccc(F)cc1)C(=O)Nc1nc(-c2ccc(F)cc2)ns1` (configuration not stated)?
DT40 TDP1 CPT: 18µM*; DT40 TDP1 no CPT: 10µM*; TGFb inhibitor: -22%; HepG2 tox: -52%

What do the screens show for `CC(C)NS(=O)(=O)c1ccc(NC(=O)C(C)OC(=O)C2CCC2)cc1` (configuration not stated)?
HT1080 IDH1KD tx: 0%; DT40 TDP1 CPT: -2%; DT40 TDP1 no CPT: -22%; TGFb inhibitor: -2%; HepG2 tox: -8%; HT1080NT lethal: 16%

Results for Cc1c(Cl)ccc2sc(N3CCN(C(=O)C4CC4)CC3)nc12 ?
DT40 TDP1 CPT: 12µM*; DT40 TDP1 no CPT: 5.8µM*; TGFb inhibitor: 18µM*; HepG2 tox: -41%

How did COc1ccc(C(=O)NCc2nnc(SCC(=O)Nc3nc4ccccc4s3)o2)cc1 do in these assays?
HT1080 IDH1KD tx: 0%; DT40 TDP1 CPT: 29µM*; DT40 TDP1 no CPT: inconclusive; TGFb inhibitor: -10%; HepG2 tox: -6%; HT1080NT lethal: inconclusive

What do the screens show for `Cc1cc(C)cc(C(O)c2ncc(-c3ccc4ccccc4c3)[nH]2)c1` (configuration not stated)?
HT1080 IDH1KD tx: inconclusive; DT40 TDP1 CPT: 23µM*; DT40 TDP1 no CPT: inconclusive; TGFb inhibitor: inconclusive; HepG2 tox: -100%; HT1080NT lethal: -9%

How did COc1ccc(C(C(=O)Nc2ccc3c(c2)OCO3)N(C)C(=O)Cc2c[nH]c3ccccc23)cc1 (configuration not stated) do in these assays?
HT1080 IDH1KD tx: inconclusive; DT40 TDP1 CPT: 18µM*; DT40 TDP1 no CPT: inconclusive; TGFb inhibitor: inconclusive; HepG2 tox: -32%; HT1080NT lethal: inconclusive

What do the screens show for `CCn1cc(C(=O)NCc2ccc3c(c2)OCO3)c(=O)c2cc(S(=O)(=O)N3CCOCC3)ccc21`?
HT1080 IDH1KD tx: -14%; DT40 TDP1 CPT: -41%; DT40 TDP1 no CPT: -17%; TGFb inhibitor: 17%; HepG2 tox: -19%; HT1080NT lethal: -7%

How did CN(Cc1ccc2c(c1)OCO2)C(=O)c1cc(-c2ccccc2)c(N2CCOCC2)s1 do in these assays?
HT1080 IDH1KD tx: -3%; DT40 TDP1 CPT: inconclusive; DT40 TDP1 no CPT: inconclusive; TGFb inhibitor: inconclusive; HepG2 tox: -11%; HT1080NT lethal: 1%

How did COc1ccc(NC(=O)CC2C(=O)N(c3ccc(C)cc3)C(=O)N2C2CCCC2)cc1 (configuration not stated) do in these assays?
DT40 TDP1 CPT: inconclusive; DT40 TDP1 no CPT: -30%; TGFb inhibitor: 0%; HepG2 tox: -1%

Results for COc1ccc(Cc2nc3ccc(C(=O)NCc4cc(Br)ccc4OC)cc3o2)cc1 ?
DT40 TDP1 CPT: inconclusive; DT40 TDP1 no CPT: -25%; TGFb inhibitor: 0%; HepG2 tox: -15%

Results for CC(C)(C)C(=O)Nc1ccc2nc(SCC(=O)N3CCOCC3)sc2c1 ?
DT40 TDP1 CPT: -6%; DT40 TDP1 no CPT: inconclusive; TGFb inhibitor: 0%; HepG2 tox: -3%

What do the screens show for `CC(=O)Nc1ccc(Nc2nnc(-c3ccc(C)c(S(=O)(=O)NCCO)c3)c3ccccc23)cc1`?
HT1080 IDH1KD tx: 0%; DT40 TDP1 CPT: 5%; DT40 TDP1 no CPT: 3%; TGFb inhibitor: -7%; HepG2 tox: -21%; HT1080NT lethal: -8%

What do the screens show for `COc1ccc(OC)c(NC(=O)CN2CCCN(Cc3ccccc3Cl)S2(=O)=O)c1`?
DT40 TDP1 CPT: inconclusive; DT40 TDP1 no CPT: 23µM*; TGFb inhibitor: inconclusive; HepG2 tox: -30%
